Reference: PubChem BioAssay AID1159580 (chemical genetic matrix, 2015)
Out of some 5,500 compounds screened, about 2,000 (36%) were called active. Another 18% or so got no clear call; they are omitted. No stated cut-off is given here; in the data, active means normalized growth mostly below about 0.91 (no sharp cut-off); inconclusive means no clear call, values can overlap the other calls; inactive means mostly above about 0.92. This is one part of the list.

Assay: chemical genetic growth profiling, strain panel (AID 1159580);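 further: tested at 20 µM; growth read once vehicle control cultures reached saturation at 30 °C; 1 = growth at the plate median or of vehicle wells; lower values mean less growth of the strain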
Details: S. cerevisiae deletion strains, growth OD

Measured: normalized growth

CC(=O)OC1CCC2(O)CC1(C)CCC1C2CC1(C)C (stereo not given)
inactive: locus YAL021C, strain ccr4, hits give low values 1 | locus YAL026C, strain drs2, hits give low values 1.05 | locus YAL030W, strain snc1, hits give low values 1.02 | locus YBL061C, strain skt5, hits give low values 1.02 | locus YBR009C, strain hhf1, hits give low values 1.03 | locus YBR021W, strain FUR4, hits give low values 1 | locus YBR023C, strain chs3, hits give low values 1.02 | locus YBR171W, strain sec66, hits give low values 1.03 | locus YBR229C, strain ROT2, hits give low values 0.949 | locus YBR231C, strain swc5, hits give low values 1.05 | locus YBR279W, strain paf1, hits give low values 1.01 | locus YCL011C, strain gbp2, hits give low values 1.03 | locus YCL016C, strain dcc1, hits give low values 1.02 | locus YCL029C, strain bik1, hits give low values 0.974 | locus YCL061C, strain MRC1, hits give low values 1.02 | locus YCL069W, strain vba3, hits give low values 1.03 | locus YCR088W, strain abp1, hits give low values 1.02 | locus YDL005C, strain med2, hits give low values 1.02 | locus YDL035C, strain GPR1, hits give low values 0.958 | locus YDL040C, strain nat1, hits give low values 1.02 | locus YDL074C, strain BRE1, hits give low values 0.989 | locus YDL101C, strain DUN1, hits give low values 0.992 | locus YDL185W, strain tfp1, hits give low values 0.968 | locus YDL192W, strain arf1, hits give low values 0.981 | locus YDR001C, strain nth1, hits give low values 1.02 | locus YDR069C, strain doa4, hits give low values 1.03 | locus YDR101C, strain arx1, hits give low values 0.973 | locus YDR137W, strain rgp1, hits give low values 0.988 | locus YDR159W, strain sac3, hits give low values 1.06 | locus YDR162C, strain NBP2, hits give low values 0.938 | locus YDR195W, strain ref2 1.01 | locus YDR297W, strain sur2, hits give low values 1.01 | locus YDR318W, strain mcm21, hits give low values 0.977 | locus YDR334W, strain swr1, hits give low values 1.03 | locus YDR335W, strain msn5, hits give low values 1.04 | locus YDR388W, hits give low values 0.965 | locus YDR392W, strain spt3, hits give low values 0.955 | locus YDR502C, strain sam2, hits give low values 1.02 | locus YEL003W, strain gim4, hits give low values 1.04 | locus YEL037C, strain rad23, hits give low values 1.02 | locus YEL061C, strain CIN8 (second series), hits give low values 1.03 | locus YER015W, strain faa2, hits give low values 1.02 | locus YER016W, strain bim1, hits give low values 1.03 | locus YER110C, hits give low values 0.973 | locus YER111C, strain swi4, hits give low values 1.02 | locus YER155C, strain BEM2 (second series), hits give low values 1.05 | locus YER155C, strain BEM2, hits give low values 0.982 | locus YER167W, strain BCK2, hits give low values 0.975 | locus YFR010W, strain ubp6, hits give low values 1.04 | locus YGL078C, strain dbp3, hits give low values 1.02 | locus YGL086W, strain mad1, hits give low values 0.996 | locus YGL167C, strain pmr1, hits give low values 1.02 | locus YGL173C, strain kem1, hits give low values 1.04 | locus YGL227W, strain vid30, hits give low values 1.03 | locus YGL240W, strain doc1, hits give low values 1.03 | locus YGL248W, strain PDE1, hits give low values 1.01 | locus YGL253W, strain hxk2, hits give low values 1.07 | locus YGR135W, strain pre9, hits give low values 1.07 | locus YGR229C, strain SMI1, hits give low values 0.914 | locus YGR252W, strain gcn5, hits give low values 1.05 | locus YHR013C, strain ard1, hits give low values 1.03 | locus YHR027C, strain rpn1, hits give low values 1.02 | locus YHR079C, strain IRE1 (second series), hits give low values 0.982 | locus YHR094C, strain hxt1, hits give low values 0.976 | locus YHR129C, strain ARP1, hits give low values 0.988 | locus YHR142W, strain chs7, hits give low values 1.03 | locus YHR200W, strain rpn10, hits give low values 0.999 | locus YIL066C, strain RNR3, hits give low values 0.961 | locus YIL073C, strain SPO22, hits give low values 1.03 | locus YIL125W, strain kgd1, hits give low values 0.986 | locus YIR030C, strain dcg1, hits give low values 0.972 | locus YJL092W, strain hpr5, hits give low values 1.03 | locus YJL095W, strain BCK1 (second series), hits give low values 1.04 | locus YJL095W, strain BCK1, hits give low values 1.02 | locus YJL115W, strain asf1, hits give low values 1.01 | locus YJL129C, strain trk1, hits give low values 1.01 | locus YJL134W, strain LCB3, hits give low values 0.974 | locus YJL154C, strain vps35, hits give low values 1.03 | locus YJL164C, strain tpk1, hits give low values 1 | locus YJL166W, strain qcr8, hits give low values 1.03 | locus YJL168C, strain set2, hits give low values 0.991 | locus YJL187C, strain SWE1 (second series), hits give low values 1.01 | locus YJL187C, strain SWE1, hits give low values 1.03 | locus YKL009W, strain mrt4, hits give low values 0.976 | locus YKL068W, hits give low values 0.984 | locus YKL085W, strain MDH1 (second series), hits give low values 0.979 | locus YKL085W, strain MDH1, hits give low values 0.979 | locus YKL160W, strain elf1, hits give low values 1.01 | locus YKL190W, strain CNB1, hits give low values 0.981 | locus YKR001C, strain vps1, hits give low values 0.977 | locus YKR026C, strain gcn3, hits give low values 1.03 | locus YKR091W, strain srl3, hits give low values 1.02 | locus YLL001W, strain dnm1, hits give low values 1 | locus YLL026W, hits give low values 1.01 | locus YLL041C, strain sdh2, hits give low values 1.02 | locus YLR027C, strain aat2, hits give low values 1.05 | locus YLR039C, strain RIC1, hits give low values 0.945 | locus YLR058C, strain SHM2, hits give low values 0.978 | locus YLR102C, strain apc9, hits give low values 0.996 | locus YLR221C, strain rsa3, hits give low values 1.05 | locus YLR258W, strain gsy2, hits give low values 1.04 | locus YLR262C, strain YPT6 (second series), hits give low values 1.03 | locus YLR268W, strain sec22, hits give low values 0.943 | locus YLR320W, strain mms22, hits give low values 1.05 | locus YLR330W, strain CHS5, hits give low values 0.987 | locus YLR342W, strain FKS1 (second series), hits give low values 0.97 | locus YLR342W, strain FKS1, hits give low values 1.02 | locus YLR357W, strain rsc2, hits give low values 1.03 | locus YLR370C, strain arc18, hits give low values 1.02 | locus YLR371W, strain rom2, hits give low values 1.02 | locus YLR384C, strain iki3, hits give low values 1.01 | locus YLR418C, strain cdc73, hits give low values 1.04 | locus YML016C, strain PPZ1, hits give low values 0.974 | locus YML032C, strain rad52, hits give low values 0.985 | locus YML120C, strain ndi1, hits give low values 0.999 | locus YML124C, strain tub3, hits give low values 0.982 | locus YMR058W, strain fet3, hits give low values 1.04 | locus YMR078C, strain ctf18, hits give low values 0.997 | locus YMR125W, strain sto1, hits give low values 0.998 | locus YMR129W, hits give low values 1.02 | locus YMR205C, strain PFK2, hits give low values 1.04 | locus YMR223W, strain ubp8, hits give low values 1.02 | locus YMR231W, strain pep5, hits give low values 1.02 | locus YMR263W, strain SAP30, hits give low values 0.984 | locus YMR307W, strain GAS1, hits give low values 0.926 | locus YNL067W, strain RPL9B, hits give low values 1.01 | locus YNL071W, strain lat1, hits give low values 1.03 | locus YNL209W, strain ssb2, hits give low values 1.01 | locus YNL233W, strain BNI4, hits give low values 1.05 | locus YNL248C, strain rpa49, hits give low values 1.03 | locus YNL250W, strain rad50, hits give low values 0.956 | locus YNL271C, strain bni1, hits give low values 0.991 | locus YNL298W, strain CLA4, hits give low values 0.967 | locus YNL307C, strain MCK1, hits give low values 1.01 | locus YNL322C, strain KRE1 (second series), hits give low values 1.01 | locus YNR049C, strain mso1, hits give low values 1.05 | locus YNR052C, strain pop2, hits give low values 1.04 | locus YOL006C, strain TOP1, hits give low values 0.973 | locus YOL012C, strain htz1 0.722 | locus YOL147C, strain pex11, hits give low values 0.985 | locus YOR001W, strain rrp6, hits give low values 1.06 | locus YOR061W, strain CKA2, hits give low values 0.957 | locus YOR069W, strain VPS5, hits give low values 0.983 | locus YOR070C, strain gyp1, hits give low values 1.03 | locus YOR080W, strain dia2, hits give low values 1.02 | locus YOR083W, strain WHI5, hits give low values 1.06 | locus YOR106W, strain vam3, hits give low values 1.02 | locus YOR136W, strain idh2, hits give low values 0.992 | locus YOR144C, strain elg1, hits give low values 0.988 | locus YOR184W, strain ser1, hits give low values 0.909 | locus YOR265W, strain rbl2, hits give low values 1.02 | locus YOR270C, strain vph1, hits give low values 1.13 | locus YOR290C, strain snf2, hits give low values 1.03 | locus YOR316C, strain cot1, hits give low values 0.992 | locus YPL051W, strain arl3, hits give low values 1.01 | locus YPL055C, strain LGE1, hits give low values 0.932 | locus YPL078C, strain atp4, hits give low values 1 | locus YPL106C, strain sse1, hits give low values 0.991 | locus YPL240C, strain hsp82, hits give low values 1.02 | locus YPL241C, strain CIN2, hits give low values 0.997 | locus YPR119W, strain clb2, hits give low values 0.989 | locus YPR141C, strain kar3, hits give low values 0.977 | locus YPR163C, strain tif3, hits give low values 0.989 | locus YPR167C, strain met16, hits give low values 0.993 | strain wtn01, hits give low values 0.958
